Experimental data reported in PubChem BioAssay.

Test: viability loss of caspase-8 NB7 cells with TRAIL – with/without TRAIL, luminescence panel, confirmation (AID 651596)
Settings: NB7 neuroblastoma + caspase-8, without TRAIL, NB7 Caspase-8, without TRAIL, mean of runs, at 10 µM
With `Cn1cc(S(=O)(=O)CC(=O)N2CCCc3ccccc32)c2ccccc21` the activity was -0.4%.
For `O=C(NCCN1CCOCC1)NC1(C(F)(F)F)Oc2ccc(Cl)cc2O1` (configuration not stated), the activity was 26.8%.
With `CC(c1ccco1)N(C(=O)COc1ccc(Cl)cc1Cl)c1ccccn1` (configuration not stated) the activity was 10.2%.
With `O=Nc1c2cc(-c3ccccc3)[nH]nc-2c2ccccc12` the activity was 78.7%.
For `CCCc1cc(=O)[nH]c(SCC(=O)Nc2sc(C(N)=O)c(C)c2C(=O)OCCOC)n1`, the activity was 86.4%.
In the case of `c1ccc(-c2nnc3sc(CN4CCC5(CC4)OCCO5)cn23)cc1`, the activity was 60.9%.
`Cc1c(Cl)cccc1Nc1nc(N)nc(CSc2ncccn2)n1` gave an activity of 92.3%.
